According to PubChem BioAssay AID1159580 (chemical genetic matrix, 2015):
The whole screen tested about 5,500 compounds, of which about 2,000 (36%) were called active. Not shown: some 18% with an inconclusive outcome. Rule as the data show it: active = normalized growth mostly below about 0.91 (no sharp cut-off); inconclusive = no clear call, values can overlap the other calls; inactive = mostly above about 0.92. Some of the results follow.

Assay: chemical genetic growth profiling, strain panel (AID 1159580);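 also: tested at 20 µM; growth read once vehicle control cultures reached saturation at 30 °C; 1 = growth at the plate median or of vehicle wells; lower values mean less growth of the strain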
Conditions: growth OD
[1] = S. cerevisiae deletion strains, locus YBR021W, strain FUR4, hits give low values
[2] = S. cerevisiae deletion strains, locus YBR229C, strain ROT2, hits give low values
[3] = S. cerevisiae deletion strains, locus YCL029C, strain bik1, hits give low values
[4] = S. cerevisiae deletion strains, locus YDL035C, strain GPR1, hits give low values
[5] = S. cerevisiae deletion strains, locus YDL074C, strain BRE1, hits give low values
[6] = S. cerevisiae deletion strains, locus YDL101C, strain DUN1, hits give low values
[7] = S. cerevisiae deletion strains, locus YDL185W, strain tfp1, hits give low values
[8] = S. cerevisiae deletion strains, locus YDL192W, strain arf1, hits give low values
[9] = S. cerevisiae deletion strains, locus YDR101C, strain arx1, hits give low values
[10] = S. cerevisiae deletion strains, locus YDR162C, strain NBP2, hits give low values
[11] = S. cerevisiae deletion strains, locus YDR318W, strain mcm21, hits give low values
[12] = S. cerevisiae deletion strains, locus YDR388W, hits give low values
[13] = S. cerevisiae deletion strains, locus YDR502C, strain sam2, hits give low values
[14] = S. cerevisiae deletion strains, locus YEL061C, strain CIN8, hits give low values
[15] = S. cerevisiae deletion strains, locus YER110C, hits give low values
[16] = S. cerevisiae deletion strains, locus YER155C, strain BEM2, hits give low values
[17] = S. cerevisiae deletion strains, locus YER167W, strain BCK2, hits give low values
[18] = S. cerevisiae deletion strains, locus YGL078C, strain dbp3, hits give low values
[19] = S. cerevisiae deletion strains, locus YGL086W, strain mad1, hits give low values
[20] = S. cerevisiae deletion strains, locus YGL248W, strain PDE1, hits give low values
[21] = S. cerevisiae deletion strains, locus YGR078C, strain PAC10, hits give low values
[22] = S. cerevisiae deletion strains, locus YGR135W, strain pre9, hits give low values
[23] = S. cerevisiae deletion strains, locus YGR252W, strain gcn5, hits give low values
[24] = S. cerevisiae deletion strains, locus YHR079C, strain IRE1 (second series), hits give low values
[25] = S. cerevisiae deletion strains, locus YHR094C, strain hxt1, hits give low values
[26] = S. cerevisiae deletion strains, locus YHR129C, strain ARP1, hits give low values
[27] = S. cerevisiae deletion strains, locus YHR200W, strain rpn10, hits give low values
[28] = S. cerevisiae deletion strains, locus YIL066C, strain RNR3, hits give low values
[29] = S. cerevisiae deletion strains, locus YIL073C, strain SPO22, hits give low values
[30] = S. cerevisiae deletion strains, locus YIL125W, strain kgd1, hits give low values
[31] = S. cerevisiae deletion strains, locus YIR030C, strain dcg1, hits give low values
[32] = S. cerevisiae deletion strains, locus YJL095W, strain BCK1, hits give low values
[33] = S. cerevisiae deletion strains, locus YJL134W, strain LCB3, hits give low values
[34] = S. cerevisiae deletion strains, locus YJL168C, strain set2, hits give low values
[35] = S. cerevisiae deletion strains, locus YJL187C, strain SWE1 (second series), hits give low values
[36] = S. cerevisiae deletion strains, locus YJR075W, strain HOC1, hits give low values
[37] = S. cerevisiae deletion strains, locus YKL009W, strain mrt4, hits give low values
[38] = S. cerevisiae deletion strains, locus YKL068W, hits give low values
[39] = S. cerevisiae deletion strains, locus YKL085W, strain MDH1 (second series), hits give low values
[40] = S. cerevisiae deletion strains, locus YKL085W, strain MDH1, hits give low values
[41] = S. cerevisiae deletion strains, locus YKL190W, strain CNB1, hits give low values
[42] = S. cerevisiae deletion strains, locus YKR001C, strain vps1, hits give low values
[43] = S. cerevisiae deletion strains, locus YLR039C, strain RIC1, hits give low values
[44] = S. cerevisiae deletion strains, locus YLR058C, strain SHM2, hits give low values
[45] = S. cerevisiae deletion strains, locus YLR102C, strain apc9, hits give low values
[46] = S. cerevisiae deletion strains, locus YLR268W, strain sec22, hits give low values
[47] = S. cerevisiae deletion strains, locus YLR330W, strain CHS5, hits give low values
[48] = S. cerevisiae deletion strains, locus YLR342W, strain FKS1 (second series), hits give low values
[49] = S. cerevisiae deletion strains, locus YLR371W, strain rom2, hits give low values
[50] = S. cerevisiae deletion strains, locus YLR418C, strain cdc73, hits give low values
[51] = S. cerevisiae deletion strains, locus YML016C, strain PPZ1, hits give low values
[52] = S. cerevisiae deletion strains, locus YML032C, strain rad52, hits give low values
[53] = S. cerevisiae deletion strains, locus YML124C, strain tub3, hits give low values
[54] = S. cerevisiae deletion strains, locus YMR078C, strain ctf18, hits give low values
[55] = S. cerevisiae deletion strains, locus YMR223W, strain ubp8, hits give low values
[56] = S. cerevisiae deletion strains, locus YMR307W, strain GAS1, hits give low values
[57] = S. cerevisiae deletion strains, locus YNL067W, strain RPL9B, hits give low values
[58] = S. cerevisiae deletion strains, locus YNL128W, strain TEP1, hits give low values
[59] = S. cerevisiae deletion strains, locus YNL233W, strain BNI4, hits give low values
[60] = S. cerevisiae deletion strains, locus YNL250W, strain rad50, hits give low values
[61] = S. cerevisiae deletion strains, locus YNL271C, strain bni1, hits give low values
[62] = S. cerevisiae deletion strains, locus YNL298W, strain CLA4, hits give low values
[63] = S. cerevisiae deletion strains, locus YNL307C, strain MCK1, hits give low values
[64] = S. cerevisiae deletion strains, locus YNR052C, strain pop2, hits give low values
[65] = S. cerevisiae deletion strains, locus YOL006C, strain TOP1, hits give low values
[66] = S. cerevisiae deletion strains, locus YOL012C, strain htz1
[67] = S. cerevisiae deletion strains, locus YOL147C, strain pex11, hits give low values
[68] = S. cerevisiae deletion strains, locus YOR061W, strain CKA2, hits give low values
[69] = S. cerevisiae deletion strains, locus YOR069W, strain VPS5, hits give low values
[70] = S. cerevisiae deletion strains, locus YOR136W, strain idh2, hits give low values
[71] = S. cerevisiae deletion strains, locus YOR144C, strain elg1, hits give low values
[72] = S. cerevisiae deletion strains, locus YOR184W, strain ser1, hits give low values
[73] = S. cerevisiae deletion strains, locus YOR316C, strain cot1, hits give low values
[74] = S. cerevisiae deletion strains, locus YPL055C, strain LGE1, hits give low values
[75] = S. cerevisiae deletion strains, locus YPR119W, strain clb2, hits give low values
[76] = S. cerevisiae deletion strains, locus YPR141C, strain kar3, hits give low values
[77] = S. cerevisiae deletion strains, locus YPR163C, strain tif3, hits give low values
[78] = S. cerevisiae deletion strains, locus YPR167C, strain met16, hits give low values
[79] = S. cerevisiae deletion strains, strain wtn01, hits give low values

Measured: normalized growth

CN1Cc2c(ccc3c2OCO3)C2C(O)Cc3cc4c(cc3C21)OCO4 (stereo unspecified)
inactive: S. cerevisiae deletion strains, locus YAL013W, strain DEP1, hits give low values 0.992 | [1] 0.939 | [2] 1 | [3] 1.03 | [4] 0.985 | [5] 0.982 | [6] 0.996 | S. cerevisiae deletion strains, locus YDL134C, strain PPH21, hits give low values 0.977 | [7] 1.02 | [8] 0.999 | [9] 0.999 | [10] 0.991 | [11] 0.998 | [12] 0.987 | [13] 0.984 | [14] 0.992 | [15] 1.01 | [16] 0.997 | [17] 0.989 | [18] 1.02 | [19] 0.989 | [20] 0.995 | [21] 0.998 | [22] 0.98 | [23] 0.96 | S. cerevisiae deletion strains, locus YHR030C, strain SLT2, hits give low values 0.999 | [24] 1.01 | [25] 1.01 | [26] 0.994 | [27] 1 | [28] 1 | [29] 1.04 | [30] 1.02 | [31] 1 | [32] 0.985 | [33] 1.01 | [34] 1 | [35] 1 | S. cerevisiae deletion strains, locus YJR043C, strain POL32, hits give low values 1.01 | [36] 0.983 | [37] 1.01 | [38] 1 | [39] 1.01 | [40] 1.01 | [41] 0.988 | [42] 0.997 | [43] 0.977 | [44] 0.992 | [45] 1.01 | S. cerevisiae deletion strains, locus YLR262C, strain YPT6, hits give low values 0.981 | [46] 1 | [47] 1.01 | [48] 0.982 | [49] 1.01 | [50] 0.956 | [51] 1 | [52] 0.991 | [53] 1.02 | [54] 1.01 | [55] 0.998 | [56] 0.95 | [57] 0.994 | [58] 0.996 | [59] 1 | [60] 1.02 | [61] 1.02 | [62] 1.03 | [63] 1.02 | S. cerevisiae deletion strains, locus YNL322C, strain KRE1, hits give low values 0.999 | [64] 0.997 | [65] 0.92 | [66] 1.21 | [67] 1 | [68] 1 | [69] 1 | [70] 1.04 | [71] 1.01 | [72] 0.984 | [73] 1.01 | [74] 0.978 | [75] 1.01 | [76] 1.01 | [77] 1.04 | [78] 1.01 | [79] 1

O[C@H]1C=C2CCN3Cc4cc5c(cc4C(C23)[C@@H]1O)OCO5 (stereo partly specified)
inactive: [1] 1.05 | [7] 0.965 | [38] 0.953 | [43] 1.08 | [56] 1.35 | [62] 0.931 | [65] 0.726 | [76] 0.976 | [77] 0.931
active: [2] 0.665 | [3] 0.331 | [4] 0.434 | [5] 0.485 | [6] 0.575 | [8] 0.591 | [9] 0.272 | [10] 0.566 | [11] 0.466 | [12] 0.514 | [13] 0.412 | [14] 0.737 | [15] 0.573 | [16] 0.87 | [17] 0.5 | [18] 0.812 | [19] 0.541 | [20] 0.398 | [21] 0.615 | [22] 0.459 | [23] 0.636 | [24] 0.38 | [25] 0.478 | [26] 0.613 | [27] 0.549 | [28] 0.678 | [29] 0.402 | [30] 0.857 | [31] 0.558 | [32] 0.448 | [33] 0.757 | [34] 0.837 | [35] 0.373 | [36] 0.53 | [37] 0.858 | [39] 0.897 | [40] 0.897 | [41] 0.659 | [42] 0.558 | [44] 0.395 | [45] 0.49 | [46] 0.454 | [47] 0.656 | [48] 0.483 | [49] 0.55 | [50] 0.707 | [51] 0.632 | [52] 0.367 | [53] 0.538 | [54] 0.713 | [55] 0.33 | [57] 0.495 | [58] 0.466 | [59] 0.557 | [60] 0.852 | [61] 0.908 | [63] 0.694 | [64] 0.605 | [66] 2.41 [resistant] | [67] 0.498 | [68] 0.565 | [69] 0.657 | [70] 0.731 | [71] 0.47 | [72] 0.545 | [73] 0.599 | [74] 0.627 | S. cerevisiae deletion strains, locus YPL241C, strain CIN2, hits give low values 0.74 | [75] 0.715 | [78] 0.523 | [79] 0.449 | S. cerevisiae strains, strain wild type, hits give low values 0.448
